This note sets out measurements from PubChem BioAssay AID1839 (Johns Hopkins Ion Channel Center, 2009).

The structures appear in SMILES notation. Screen size: about 2,400 compounds; about 220 (9.2%) were called active. The sample holds actives, similar compounds and a random draw of the others, so the mix is not that of the screen. Values without a mark were called inactive.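 How the source made its calls: active means signal change above the mean of dofetilide-free buffer controls plus 3 SD, so a positive margin; inactive means the rest.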

The nature of this assay: thallium signal changes without hERG – cell-based, CHO-K1 parental line, FluxOR thallium flux, counter-screen for hERG block protection project, confirmation (AID 1839).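 Further: compounds applied alone with no dofetilide to cells lacking hERG.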 To be noted: CHO-K1 parental cells, FluxOR thallium flux fluorescence; at 10 µM.
Take `COc1ccc(NC(=S)NC(=O)c2ccc(Br)o2)cc1`: the signal change vs control minus 3*SD hit threshold (margin above threshold, higher = more increase) was -13.4%.

`O=c1c(-c2ccccc2)nc(-c2ccccc2)cn1O`: the signal change vs control minus 3*SD hit threshold (margin above threshold, higher = more increase) is 27.1% (active). `Cc1ccc(NC(=O)C(=O)NNC(=O)c2cccs2)cc1`: the signal change vs control minus 3*SD hit threshold (margin above threshold, higher = more increase) is 27.4% (active). Take `COc1ccc(OC(=O)Cc2cccc3ccccc23)cc1`: the signal change vs control minus 3*SD hit threshold (margin above threshold, higher = more increase) is -30.2%. `COc1cc(/C=C/C(=O)N[C@@H](Cc2c[nH]c3ccccc23)C(=O)O)ccc1O`: the signal change vs control minus 3*SD hit threshold (margin above threshold, higher = more increase) was -19.7%. Take `S=c1nc(-c2ccccc2)[nH]n1-c1ccccc1`: the signal change vs control minus 3*SD hit threshold (margin above threshold, higher = more increase) was 16.8% (active). Consider `CC(C)Cn1c(=S)[nH]c2cc(Cl)ccc21`, for which the signal change vs control minus 3*SD hit threshold (margin above threshold, higher = more increase) is -22.1%. In the case of `CCCCOC(=O)Cn1c2ccc(OC)cc2c2nc3ccccc3nc21`, the signal change vs control minus 3*SD hit threshold (margin above threshold, higher = more increase) was -28.3%. Next, `COc1ccc(/C=C/c2cc(=O)c3cc(Cl)ccc3o2)cc1`: -32.9%. Next, `O=c1c2ccc(Cl)cc2[nH]c(=S)n1CCC1=CCCCC1`: 4.8% (active).

As to `CC(C)NC(=S)N/N=C/c1ccc(C(C)(C)C)cc1`, the signal change vs control minus 3*SD hit threshold (margin above threshold, higher = more increase) is -20.4%.

`Cn1cc([N+](=O)[O-])c(C(=O)NCc2cc3cc(Cl)ccc3[nH]2)n1`: the signal change vs control minus 3*SD hit threshold (margin above threshold, higher = more increase) is -24.3%. For the compound `COCCn1nnnc1C(c1ccc(C(F)(F)F)cc1)N1CCOCC1` (stereo not drawn), the signal change vs control minus 3*SD hit threshold (margin above threshold, higher = more increase) was -34%. Take `COc1cccc2sc(Nc3nnc(-c4ccccc4Cl)o3)nc12`: the signal change vs control minus 3*SD hit threshold (margin above threshold, higher = more increase) was -16%.

For the compound `CC(NC(=O)C1CCN(S(=O)(=O)c2cccc3cccnc23)CC1)c1ccccc1` (stereo not drawn), the signal change vs control minus 3*SD hit threshold (margin above threshold, higher = more increase) is -31.3%. Next, `Cc1ccc(NC(=S)NC(=O)c2ccc(-c3ccccc3)cc2)cc1`: -23.5%. In the case of `CSc1nc2c(c(=O)[nH]1)C(c1ccc(F)cc1)CC(=O)N2` (stereo not drawn), the signal change vs control minus 3*SD hit threshold (margin above threshold, higher = more increase) was -36%. For `O=C(O)c1cc(N/N=C/c2ccc(-c3ccccc3)cc2)ccc1Cl`, the signal change vs control minus 3*SD hit threshold (margin above threshold, higher = more increase) was -29.5%. Next, `Cc1occc1C(=O)NNC(=S)NC(=O)COc1ccc(Cl)cc1Cl`: -23.7%; `O=C(Nc1cccc(N=Cc2cc(Cl)cc(Br)c2O)c1)c1ccco1`: -5.5%; `COc1cccc(-n2nc(C(=O)O)c3ccccc3c2=O)c1`: 4.7% (active). As for `Cc1nn(-c2ccccc2)c(N2CCCC2)c1/C=N/O`, the signal change vs control minus 3*SD hit threshold (margin above threshold, higher = more increase) is -24.6%. Next, `CCCCCCC1CCC(C(=O)N2CCOCC2)CC1` (stereo not drawn): -21.3%. As to `COc1ccc(C2/C(=C(/O)c3ccc(Br)cc3)C(=O)C(=O)N2C)cc1` (stereo not drawn), the signal change vs control minus 3*SD hit threshold (margin above threshold, higher = more increase) is -34.2%. For the compound `Cc1ccc(Nc2nc(-c3cccs3)cs2)nc1`, the signal change vs control minus 3*SD hit threshold (margin above threshold, higher = more increase) was -32.7%. As to `Cc1ccc(C(=O)CC(=O)c2ccccc2C)c(O)c1`, the signal change vs control minus 3*SD hit threshold (margin above threshold, higher = more increase) is -34%. Consider `COc1cccc2sc(Nc3nc(-c4ccccn4)cs3)nc12`, for which the signal change vs control minus 3*SD hit threshold (margin above threshold, higher = more increase) is -29.4%. Consider `Cc1nnc(C)n1/N=C/c1cc(Br)cc(Br)c1O`, for which the signal change vs control minus 3*SD hit threshold (margin above threshold, higher = more increase) is -18.1%. With `CC(NC(=O)c1ccncc1)C(C)(C)C` (stereo not drawn), the signal change vs control minus 3*SD hit threshold (margin above threshold, higher = more increase) was -25.4%. Next, `CC1Cc2cc(S(=O)(=O)NCc3ccccc3)ccc2N1C(=O)C1CCC1` (stereo not drawn): -33.7%; `Cc1csc2c(N3CCCCC3)ncnc12`: -19.8%.

With `COc1ccc(C)cc1NC(=O)Nc1ccc(C(=O)N2CCCC2)cc1`, the signal change vs control minus 3*SD hit threshold (margin above threshold, higher = more increase) was -20.5%. For the compound `C/C(=N\NC(=O)c1cc2ccccc2cc1O)c1cc2ccccc2o1`, the signal change vs control minus 3*SD hit threshold (margin above threshold, higher = more increase) was 50.8% (active). Turning to `CCN(c1ccccc1)S(=O)(=O)c1ccc(NC(=S)NC(=O)c2ccc(Br)o2)cc1`, the signal change vs control minus 3*SD hit threshold (margin above threshold, higher = more increase) was -20.8%.

For the compound `C=CCn1c(=S)[nH]c2ccc(Br)cc2c1=O`, the signal change vs control minus 3*SD hit threshold (margin above threshold, higher = more increase) was -17.4%. In the case of `CCCCN(CCCC)C(=S)NC(=O)c1ccccc1Cl`, the signal change vs control minus 3*SD hit threshold (margin above threshold, higher = more increase) is 39.6% (active). As to `CCCn1nnnc1SCC(=O)Nc1nnc(CC)s1`, the signal change vs control minus 3*SD hit threshold (margin above threshold, higher = more increase) is -22.9%. With `CC1CCC(n2c(=S)[nH]c3ccccc3c2=O)CC1` (stereo not drawn), the signal change vs control minus 3*SD hit threshold (margin above threshold, higher = more increase) is 23.6% (active). `O=[N+]([O-])c1cc(S(=O)(=O)/N=C(/c2ccccc2)N2CCOCC2)ccc1Cl`: the signal change vs control minus 3*SD hit threshold (margin above threshold, higher = more increase) was -31.7%.

As to `O=S(=O)(NC(=S)NC1CCCCC1)c1ccc(Cl)cc1`, the signal change vs control minus 3*SD hit threshold (margin above threshold, higher = more increase) is -16.4%. Take `Cc1cccc(NC(=O)CCNC(=O)c2ccco2)c1C`: the signal change vs control minus 3*SD hit threshold (margin above threshold, higher = more increase) is -27.7%. Take `COc1ccc(N(C(=O)c2ccco2)S(=O)(=O)c2cccs2)cc1`: the signal change vs control minus 3*SD hit threshold (margin above threshold, higher = more increase) was -26.1%.

Take `Cc1ccc(C(=O)NNC(=S)NC(=O)c2ccccc2)cc1`: the signal change vs control minus 3*SD hit threshold (margin above threshold, higher = more increase) is -43.2%. With `COc1ccc(OC)c(NC(=O)C(=S)NC2CCCCC2)c1`, the signal change vs control minus 3*SD hit threshold (margin above threshold, higher = more increase) was -22.8%. Consider `Cc1[nH]n2c(=O)cc(C(C)C)nc2c1-c1ccccc1`, for which the signal change vs control minus 3*SD hit threshold (margin above threshold, higher = more increase) is -21.7%. Consider `Cc1ccccc1Cn1nc(C)c(NC(=O)c2ccccc2)c1C`, for which the signal change vs control minus 3*SD hit threshold (margin above threshold, higher = more increase) is 11.5% (active). Turning to `O=C(CCc1nc(-c2ccccc2)no1)N1CCCC1`, the signal change vs control minus 3*SD hit threshold (margin above threshold, higher = more increase) was -26.5%. As to `O=C(CCn1c(=S)[nH]c2cc3c(cc2c1=O)OCO3)NCc1ccc(Cl)cc1`, the signal change vs control minus 3*SD hit threshold (margin above threshold, higher = more increase) was -22.3%.

As to `O=C(NC(=S)Nc1ccccc1N1CCCCC1)c1cccs1`, the signal change vs control minus 3*SD hit threshold (margin above threshold, higher = more increase) is -17.4%. Next, `CCOC(=O)C1=C(N)Oc2cc(O)ccc2C1c1cccnc1` (stereo not drawn): -22.5%; `CCOC(=O)c1sc(NC(=O)c2ccccc2C(=O)O)c(C(=O)OCC)c1C`: -19%; `CN(C(=S)NC(=O)c1ccccc1Br)C1CCCCC1`: -13.4%. In the case of `CCCN(CCC)C(=S)NC(=O)c1ccc(-c2ccccc2)cc1`, the signal change vs control minus 3*SD hit threshold (margin above threshold, higher = more increase) was 18.5% (active). On to `CCC1=NN(C(=O)c2ccc(Cl)cc2)C(O)(c2ccc(C)cc2)C1` (stereo not drawn), for which the signal change vs control minus 3*SD hit threshold (margin above threshold, higher = more increase) was -25.9%. Next, `O=c1c2c3c(sc2[nH]c(=S)n1Cc1ccco1)CCC3`: -6.1%; `CC1(C)CC2CC(C)(CN2C(=S)NC(=O)c2ccccc2Cl)C1` (stereo not drawn): -14.7%; `O=C(Nc1ccccc1)OCCCCCOC(=O)Nc1ccccc1`: -25.4%.

For `Cn1cc(/C=C2\SC(=O)NC2=S)c2ccccc21`, the signal change vs control minus 3*SD hit threshold (margin above threshold, higher = more increase) was -27.6%. Turning to `O=C(O)/C=C/C(=O)Nc1ccc(OC(F)(F)F)cc1`, the signal change vs control minus 3*SD hit threshold (margin above threshold, higher = more increase) was -22.2%. As to `CCOC(=O)c1c(NC(=S)NC)sc2c1CCCC2`, the signal change vs control minus 3*SD hit threshold (margin above threshold, higher = more increase) is -11%. Next, `Nc1nnc(SCC(=O)OCc2ccc(F)cc2)s1`: -40.4%; `CC(C)CCn1c(=S)[nH]c2ncccc2c1=O`: -18.3%. With `CCC1(c2ccc(Cl)cc2)NC(=S)N(c2ccc(C)cc2)N1` (stereo not drawn), the signal change vs control minus 3*SD hit threshold (margin above threshold, higher = more increase) was 18.9% (active).
